From PubChem BioAssay (NCI)
“And” between values parts separate entries of the source, which are not always exact repeats. Identical values can stand only once. The panel holds about 83,000 compounds, 20% with a hit somewhere; the sample as a whole holds those more often.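 Each cell line was grown in a 96-well plate and treated with one concentration of compound for 48 hours. Values below 10 were considered active.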 The source made the active and inactive calls.

Test system: SF-539 CNS
Experiment: NCI-60 one-dose screen, 48 h (100 = growth as untreated, 0 = no growth, -100 = all killed)
Settings: 10 µM unless noted

| SMILES | growth |
| --- | --- |
| O=C(CSc1nc2ccccc2c(=O)[nH]1)Nc1ccccc1C(=O)O | 92.7% (inactive) |
| Cn1cc(-c2cc(N)n3nc(-c4c[nH]c5ccccc45)cc3n2)c2ccccc21 | -99.5% (active) |
| Cc1cccc(/C=C/c2ccc(NC(=S)NCCCCN(C)C)cc2)c1 | -86.4% (active) |
| Cc1ccc(N=Nc2c(N)nn3c(-c4cc5ccccc5oc4=O)ccnc23)cc1 | -3.24% (active) |
| O=C(Nc1nc2ccccc2s1)Nc1ccccc1Cl | 51% (inactive) |
| COc1ccc(NC(=O)CSc2nnc(-c3ccc(-c4nc5ccc(Cl)cc5[nH]4)cc3)o2)cc1 | -91.1% (active) |
| O=C1Nc2cc(-c3ccc(NS(=O)(=O)c4ccc(C(F)(F)F)cc4)cc3)ccc2/C1=C/c1ccc[nH]1 | 42.4% (inactive) |
| COc1ccc(Nc2nnc(-c3c[nH]c4ccccc34)o2)cc1 | 69.7% (inactive) |
| Cn1cc(-c2cc(N)n3nc(-c4c[nH]c5ccc(F)cc45)cc3n2)c2cccnc21 | -96.3% (active) |
| O=C(NN1C(=O)/C(=C/C=C/c2ccc([N+](=O)[O-])o2)SC1=S)c1ccc([N+](=O)[O-])cc1 | -100% (active) |
| CN1C(=O)/C(=C/c2ccco2)S/C1=N/c1nccs1 | 103% (inactive) |
| N#C/C(=C/c1ccc([N+](=O)[O-])cc1)c1nnc(NC(=O)c2ccc(-n3c(=O)[nH]c4ccccc4c3=O)cc2)s1 | 93.6% (inactive) |
| O=C(CSc1nnc(-c2ccc(-c3nc4ccc(Cl)cc4[nH]3)cc2)o1)Nc1ccccc1 | -92.8% (active) |
| Cc1cccc(NCC(=O)N2CCN(c3ncnc4c3cnn4-c3ccccc3)CC2)c1 | 59.9% (inactive) |
| O=C(N/N=C/c1ccc(Br)o1)c1[nH]c2ccc(Br)cc2c1-c1ccccc1 | -99.5% (active) |
| CCCCCCCCc1ccc(C(=O)Nc2ccc(C)c(OP(=O)(O)O)c2)cc1 | 93.4% (inactive) |
| Cn1cc(-c2cc3nc(-c4cn(C)c5ncc(Br)cc45)cc(N)n3n2)c2cc(F)ccc21 | -26.5% (active) |
| O=C1Nc2ccccc2/C1=C/C(=O)c1cc2ccccc2oc1=O | 102% (inactive) |

| SMILES | growth |
| --- | --- |
| c1n[nH]cc1-c1nc2ccc3cn[nH]c3c2c2c1CCCC2 | 80.8% (inactive) |
| CN1C(=O)C(O)(CC(=O)c2cc3ccccc3oc2=O)c2ccccc21 (stereo not given) | 93.3% (inactive) |
| O=C(CCl)Nc1ccc(C(=O)/C=C/c2cc3ccccc3nc2Cl)cc1 | -99.1% (active) and 13.3% (inactive) |
| Cc1cc(C2(c3cc(C)c(OCC(O)CNc4c(C)n(C)n(-c5ccccc5)c4=O)cc3C(C)C)OC(=O)c3ccccc32)c(C(C)C)cc1OCC(O)CNc1c(C)n(C)n(-c2ccccc2)c1=O (stereo not given) | 38.9% (inactive) |
| Cn1cc(-c2cc(N)n3nc(-c4c[nH]c5ccccc45)cc3n2)c2cc(Br)ccc21 | -93.7% (active) |
| CCC(=O)c1c2c(c3ccc4c5ccccc5ccc4n13)C(=O)c1ccccc1C2=O | 77.8% (inactive) |
| CS(=O)(=O)Nc1cc(-c2ccc3ncnc(Nc4ccc(OCc5cccnc5)c(Cl)c4)c3c2)cnc1Cl | -38% (active) |
| Cn1cc(-c2cc(N)n3nc(-c4c[nH]c5ccccc45)cc3n2)c2cc(Cl)ccc21 | -92.2% (active) |
| COc1ccc(N=Nc2c(N)nn3c(N)c(C#N)c(-c4ccc(C)cc4)nc23)cc1 | 52.4% (inactive) |
| COc1ccc(C(=O)/C=C/c2ccc3c(c2)OCCO3)cc1S(N)(=O)=O | 44.9% (inactive) |
| CCCCC[C@@H]1C/C=C(\C)[C@@H](O)C(C)(C)C(=O)[C@@H](C)/C=C(\C)[C@@H]2C[C@H](O)C[C@](O)(CC(=O)O1)O2 | 73.8% (inactive) |
| CC(C)(C)c1ccc(OCc2nc3ccccc3n2-c2cccc(N)c2)cc1 | 66.7% (inactive) and 100% (inactive) |
| O=C1/C(=C/c2cnc(-c3ccccc3)s2)SC(=S)N1Cc1ccc2c(c1)OCO2 | 23.3% (inactive) |
| COc1ccc(NC2=C(I)C(=O)C(C)=C(C)C2=O)cc1 | -28.1% (active) |
| COc1ccc(-c2nnc3c(/C=C/c4ccc(Br)cc4)nc4ccccc4n23)cc1 | 23.8% (inactive) |
| C[C@H]1[C@@H](CC(=O)N[C@@H](Cc2coc3ccccc23)B(O)O)O[C@@H]2OC3(C)CC[C@H]4[C@H](C)CC[C@@H]1[C@@]24O3 | -91.6% (active) |
| O=C(NNC(=S)NC(=O)c1ccccc1)c1ccc(OCc2nc3ccc(Cl)cc3[nH]2)cc1 | -91.2% (active) |
